Screens from PubChem BioAssay.
IEC-6 tox-1 = cytotoxicity in IEC-6 intestinal epithelial cells, primary screen, cytotoxicity control for KLF5 inhibitor project, cell-based, luminescence; 290,000 tested, 0.78% active; AID 1825, 2009; IEC-6 cytotoxicity, luminescence viability; inhibition, % at 5 µM
APP 5UTR inh = inhibitors of APP translation via 5'UTR reporter, primary screen, APP 5'UTR luciferase, SH-SY5Y cells | 190,000 tested, 0.82% active | SH-SY5Y APP 5'UTR-luciferase reporter, luminescence | inhibition, % at 2 µM | AID 1285, 2008;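 active = inhibition above a set limit, derived from the sample mean plus 3 SD, cut at about 45% in these data; inconclusive = one replicate passes the limit while the other fails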
KLF5 inhibitor = KLF5 expression inhibitors, primary screen, DLD-1 cells, luminescence; DLD-1 KLF5 promoter-luciferase reporter; AID 1700, 2009; inhibition, % at 5 µM; 290,000 tested, 0.23% active;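 active = inhibition above a per-plate limit of that plate's mean compound inhibition plus 3 SD, cut at about 60% in these data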;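 also: higher means less KLF5 promoter-driven luciferase light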
aSyn UTR inh = MLPCN primary screen, SNCA 5' untranslated region; AID 1813, 2009; 300,000 tested, 0.82% active; alpha-synuclein 5'UTR reporter, inhibitor activity; inhibition, % (tested at 7.5 µM); in the data active = inhibition above about 60%; inconclusive = no clear call, values can overlap the other calls;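 also: H4 neuroglioblastoma cells stably carrying SNCA 5'UTR luciferase fusion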
Ba/F3 V617F tox = reduced viability of JAK2V617F-dependent Ba/F3 cells, primary screen, JAK2V617F inhibitor project, cell-based, Ba/F3 EpoR-JAK2V617F, luminescence; inhibition, % at 5.6 µM; ATP luminescence; AID 1446, 2008; 220,000 tested, 1.1% active;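 active = inhibition above the campaign mean plus 3 SD over all tested compounds, cut at about 24% in these data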;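 also: cytokine-independent growth of Ba/F3 cells driven by EpoR plus mutant JAK2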
BaF3 parental = parental Ba/F3 cell viability inhibition, counter-screen for JAK2V617F inhibitor project, murine pro-B, CellTiter-Glo luminescence; CellTiter-Glo ATP luminescence; inhibition, % at 5.6 µM; 220,000 tested, 1.1% active; AID 1486, 2009;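 active = inhibition above a per-campaign cutoff, the mean inhibition of all tested compounds plus 3 SD, cut at about 27% in these data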
KLF5 confirm = KLF5 expression inhibitors, confirmation, DLD-1 cells, luminescence; DLD-1 KLF5 promoter firefly luciferase reporter; shares compounds with KLF5 inhibitor; inhibition, % at 4 µM; 610 tested, 79% active;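 active = inhibition above a set limit taken from the earlier primary screen, cut at about 63% in these data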
IEC-6 tox-2 = cytotoxicity in rat IEC-6 cells, cytotoxicity control for KLF5 inhibitor project, cell-based, luminescence, triplicate; 610 tested, 56% active; inhibition, % at 4 µM; shares compounds with KLF5 inhibitor; IEC-6 rat intestinal cells, viability luminescence; in the data active = inhibition above about 23%;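 also: cells exposed to compounds for 48 hours before viability read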
IEC-6 cytotox cf = cytotoxic compounds in IEC-6 epithelial cells, confirmation, cytotoxicity control, cell-based, luminescence | shares compounds with IEC-6 tox-1 | IEC-6 rat intestinal epithelial viability | inhibition, % at 5 µM | 1,900 tested, 63% active
A number is an active result; i = inactive; ? = inconclusive; nt = no result shown. An excerpt weighted towards active compounds, which were near 2.1% of everything screened. Rule as the data show it, unless noted: active = inhibition above about 22%; inactive = the rest.

SMILES	IEC-6 tox-1	APP 5UTR inh	KLF5 inhibitor	aSyn UTR inh	Ba/F3 V617F tox	BaF3 parental	KLF5 confirm	IEC-6 tox-2	IEC-6 cytotox cf
CCCC1=Nc2cc(C(=O)NCCCOCC)ccc2Sc2ccccc21	97	97	80	67	93	91	86	71	74
Cc1ccc(C(=O)CCNc2ccc(Br)cc2)o1	i	i	i	i	i	i	nt	nt	nt
Cc1cc(NCc2ccccn2)n2nc(C)c(-c3ccccc3)c2n1	81	nt	67	nt	i	i	i	i	i
COc1ccc(-n2nnnc2-c2cccc(OC)c2)cc1	84	91	77	64	78	71	86	58	59
N/C(=N\OC(=O)CCn1cccc(C(F)(F)F)c1=O)c1ccc(Cl)cc1	i	nt	i	i	i	i	nt	nt	nt
CCCC(=O)NC(c1ccc(C)cc1)c1ccc2cccnc2c1O (centres undefined)	55	nt	99	i	nt	nt	87	75	83
COc1ccc(N/C=C/C(=O)c2cc(OC)c(OC)c(OC)c2)cc1	81	nt	68	?	nt	nt	73	57	59
O=C(CSc1nnc2ccc(-c3ccc(F)cc3)nn12)N1CCOCC1	nt	nt	nt	i	nt	nt	nt	nt	nt
O=C(NC(=S)Nc1ccc2oc(=O)ccc2c1)c1cc2ccccc2o1	i	nt	i	i	i	i	nt	nt	nt
COc1ccccc1C(NC(C)=O)c1cc(Cl)c2cccnc2c1O (centres undefined)	61	nt	73	67	nt	nt	71	81	43
Cc1ccccc1CNS(=O)(=O)c1c(C(=O)N2CCCCC2)c(C)n(C)c1C	i	nt	i	i	nt	nt	nt	nt	nt
O=C(Nc1nc2cc3c(cc2s1)OCCO3)c1ccco1	23	nt	86	66	nt	nt	81	i	i
CCC(=O)NC(NC(=S)Nc1cccc2cccnc12)C(Cl)(Cl)Cl (centres undefined)	i	i	i	i	i	i	nt	nt	nt
CSc1nc(N(C)NC(=O)c2ccccc2)c2ccccc2n1	78	96	76	i	69	69	75	65	55
Cc1ccc(/C=N/NC(=O)c2c(-c3ccccc3)noc2C)c(O)c1	26	nt	66	i	nt	nt	63	23	i
CS(=O)(=O)N(CC(=O)Nc1cccc(F)c1)c1cccc([N+](=O)[O-])c1	i	i	i	i	i	i	nt	nt	nt
CCOc1ccc(/C=N/Nc2ccc(Cl)nn2)c(O)c1	94	nt	82	i	nt	nt	i	i	i
CCOC(=O)c1[nH]c(C)c(C(=O)Nc2cc(Cl)ccc2C)c1C	82	95	72	i	74	73	68	61	63
O=C(CSc1nncs1)Nc1nccs1	nt	nt	nt	i	nt	nt	nt	nt	nt
C=C(C)COc1ccc(-c2n[nH]c(C)c2-c2ccc(OC)c(OC)c2)c(O)c1	75	nt	63	i	78	76	70	28	49
Cc1[nH]c(=O)[nH]c(=O)c1S(=O)(=O)Nc1cccc(C(F)(F)F)c1	i	nt	i	i	nt	nt	nt	nt	nt
COc1ccc(C(=O)/C(=C\c2ccco2)N2C=CC=CC2=C(C#N)C#N)cc1	83	84	69	77	99	100	i	50	62
COc1ccc(N2CCN(c3ncnc4c3[nH]c3ccccc34)CC2)cc1	i	nt	i	i	i	i	nt	nt	nt
O=C(Nc1ccc2nc3n(c(=O)c2c1)CCCCC3)c1c(F)ccc([N+](=O)[O-])c1F	92	nt	62	85	nt	nt	i	i	32
C[C@@H](C(=O)Nc1nc(-c2ccccn2)cs1)N1C(=O)C2CCCCC2C1=O (some centres undefined)	i	nt	i	i	i	i	nt	nt	nt
SMILES	IEC-6 tox-1	APP 5UTR inh	KLF5 inhibitor	aSyn UTR inh	Ba/F3 V617F tox	BaF3 parental	KLF5 confirm	IEC-6 tox-2	IEC-6 cytotox cf
O=S(=O)(c1ccccc1)C1(C2CC(c3ccccc3)=NO2)CC(O)C1 (centres undefined)	i	nt	i	i	nt	nt	nt	nt	nt
Cc1ccc2nc(-c3ccc4c(c3)OCCO4)cn2c1	75	nt	103	110	81	79	106	57	61
Cc1cc(C)cc(-n2ncc3c2CCCC3NC(=O)CN2CCCCC2=O)c1 (centres undefined)	i	nt	i	i	nt	nt	nt	nt	nt
COc1ccccc1-c1nnc2sc(-c3ccc(N(C)C)cc3)nn12	91	97	72	99	81	80	91	72	72
COc1ccc(/C=N/NC(=O)COc2ccccc2-c2ccccc2)cc1	79	96	65	70	76	76	77	54	56
CC(=O)c1sc(NS(=O)(=O)c2ccc(C)cc2)nc1-c1ccccc1	i	nt	i	i	nt	nt	nt	nt	nt
CCO[C@H]1OC(C(=O)NCc2nc3ccccc3[nH]2)=C[C@@H](C2CC2)[C@@H]1CCCO	72	86	72	80	74	73	78	64	53
COc1ccc(/C=N/NC(=O)c2[nH]c3ccc(Br)cc3c2-c2ccccc2)cc1	73	97	82	80	96	93	90	86	83
CCOC(=O)/C(C#N)=N/Nc1c(C)n(C)n(-c2ccccc2)c1=O	i	i	i	i	i	i	nt	nt	nt
CCCCC(=O)NC(c1ccccc1OC)c1ccc2cccnc2c1O (centres undefined)	24	nt	76	101	47	38	94	48	57
CSc1nc(N(C)NC(=O)c2ccc(Cl)cc2)c2ccccc2n1	80	95	65	93	80	78	75	64	63
Cc1cc(C)n2nc(C(=O)N/N=C/c3cccc(Cl)c3)nc2n1	i	nt	i	i	i	i	nt	nt	nt
COC(=O)c1ccc(C)c(NS(=O)(=O)c2ccc3c(c2)OCCO3)c1	80	93	82	94	75	55	76	56	54
CCOc1ccc2c(c1)C(C)=CC(C)(C)N2S(=O)(=O)c1ccc(NC(C)=O)cc1	92	nt	73	70	nt	nt	89	71	72
Cc1[nH]c2ccccc2c1C(=O)C(=O)NCc1cccs1	i	i	i	i	i	i	nt	nt	nt
CC(=O)NC(c1ccc2ccccc2c1)c1ccc2cccnc2c1O (centres undefined)	99	nt	77	i	nt	nt	87	79	82
CCN(CC)S(=O)(=O)c1ccc2c(c1)nc(SCC(=O)N(C)C1CCS(=O)(=O)C1)n2CC (centres undefined)	nt	nt	nt	i	nt	nt	nt	nt	nt
O=C(CCCOc1ccccc1)N1CCN(c2ccccc2)CC1	i	i	i	i	i	i	nt	nt	nt
O=C1NC(=O)/C(=C/c2cccc([N+](=O)[O-])c2)N1	i	nt	i	i	i	i	nt	nt	nt
COc1ccc(C(=O)Nc2ccc3ccccc3c2)cc1OC	i	nt	i	i	nt	nt	nt	nt	nt
